Shown are actives, neighbours in structure and some others; about 11% of the full set was active somewhere.
PNC inhibitor: perinucleolar compartment assembly inhibition; activity change (PNC), negative = inhibition, % at 10 µM; 3.1% of 140,000 active; PC3M PTB-GFP, PNC prevalence imaging, 16 h; active compounds read low; AID 2417;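 active = readout at or below -70, meaning at least 70% loss of cells showing the perinucleolar compartment, a nuclear body marking cancer cells; inconclusive = readout between -30 and a set limit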;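 note: plate controls were DMSO wells for no effect and camptothecin positive control wells for full effect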
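PC3M cells stably expressing PTB-GFP, 750–1000 cells/well, treated 16 h at 37 °C with compound (23 nl of library stock), in duplicate. After paraformaldehyde fixation and Hoechst stain, imaged at 20x; PNC prevalence scored by image analysis.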
12-hLO inh: blocks human 12-lipoxygenase activity. purified 12-hLO, xylenol orange hydroperoxide absorbance. Potency, µM (top dose mostly 57.1 µM), for the others: at the highest dose activity change, negative = inhibition, usual class: inhibitors. 0.12% of 150,000 active; note: potency is the fitted concentration of half-maximal effect; nearly all actives have a fitted effect of over 55% in size
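Lipoxygenase turnover measured by absorbance at 573 and 405 nm after Fe-XO development. Human 12hLO 150 nM, arachidonate 40 uM, pH 7.0 Hepes buffer with detergent; 15 min compound preincubation, 30 min reaction.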
HPGD inh: blocks human HPGD enzyme activity. P15428. AID 894. Potency, µM, inactives show at the highest dose activity change, negative = inhibition, hits mostly inhibitors. purified HPGD, NADH fluorescence kinetic, PGE2 substrate. 4.3% of 150,000 active; active = well fitted inhibition curve with a large enough effect, not every such curve was filed as active; inconclusive = small, poorly fitted or top-dose-only effect, or another doubt; inactive = no such curve, though single readings can be large or run the other way; note: potency is the fitted concentration of half-maximal effect
Target sequence (P15428 whole entry, looked up): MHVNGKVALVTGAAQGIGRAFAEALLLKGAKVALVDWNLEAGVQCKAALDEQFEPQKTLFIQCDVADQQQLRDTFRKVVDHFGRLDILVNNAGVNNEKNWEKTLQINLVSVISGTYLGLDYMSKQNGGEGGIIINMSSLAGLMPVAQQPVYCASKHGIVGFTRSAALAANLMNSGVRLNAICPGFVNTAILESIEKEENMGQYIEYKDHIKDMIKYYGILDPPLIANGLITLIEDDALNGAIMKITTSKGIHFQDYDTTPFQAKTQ
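20 nM HPGD preincubated 15 min at room temperature with compound in 50 mM Tris-HCl pH 8, 0.01% Tween 20. Started with 1 mM NAD+ and 30 uM prostaglandin E2; NADH fluorescence (360/450 nm) read 5 times over 30-s intervals, last minus first.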
IMPase inh: IMPase inhibition in cells; P97697; inhibition (IP1 accumulation), % at 46.1 µM; CHO-M1 cells, IP1 accumulation, HTRF TR-FRET ratio; 120,000 tested, under 10 active; active = well fitted curve in the direction sought with a large enough effect in the signal ratio, not every such curve was filed as active; inconclusive = small, poorly fitted or top-dose-only effect, or a change in a side signal; inactive = no such curve, though single readings can be large or run the other way; the % refers to the signal ratio;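 note: cells stimulated with carbachol in lithium chloride buffer; plate controls were DMSO basal wells for no effect and reference inhibitor wells for full effect; higher means more IMPase inhibition seen as more IP1 and lower FRET ratio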
Target sequence (P97697 whole entry, looked up): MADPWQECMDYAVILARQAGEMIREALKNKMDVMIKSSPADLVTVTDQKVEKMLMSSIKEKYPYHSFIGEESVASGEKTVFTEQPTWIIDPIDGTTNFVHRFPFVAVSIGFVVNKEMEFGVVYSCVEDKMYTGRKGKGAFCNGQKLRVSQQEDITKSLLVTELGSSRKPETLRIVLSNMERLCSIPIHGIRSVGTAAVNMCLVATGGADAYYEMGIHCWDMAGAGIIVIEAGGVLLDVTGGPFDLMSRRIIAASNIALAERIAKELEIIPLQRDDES
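CHO-M1, 2000 cells/well, cultured 16–30 h; cpd up to 46 uM; carbachol (50 uM solution, stimulation buffer w/ 50 mM LiCl, pH 7.4), 30 min 37C; IP-One TR-FRET, 10 min RT; Ex 320/Em 665, 620; Hill-fit AC50.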
ALDH1A1 block: inhibitors of human aldehyde dehydrogenase 1A1; P00352; Purified ALDH1A1, NADH fluorescence, propionaldehyde substrate; Potency, µM (titrated, usually from 75.3 µM), without a hit: at the highest dose activity, negative = inhibition, hits mostly inhibitors; 7.3% of 220,000 active; AID 1030; active = well fitted inhibition curve with a large enough effect, not every such curve was filed as active; inconclusive = small, poorly fitted or top-dose-only effect, or another doubt; inactive = no such curve, though single readings can be large or run the other way;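 note: potency is the fitted concentration of half-maximal effect; plate controls were no enzyme wells and a reference inhibitor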
IMPase Li inh: IMPase inhibition in cells with lithium potentiation; CHO-M1 cells, IP1 TR-FRET (IP-One), carbachol + lithium; Potency, µM (doses to about 59.4 µM), inactives show at the highest dose activity, negative = IMPase inhibition, most hits filed as inhibitors; 0.35% of 210,000 active; AID 1457;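 note: IP1 builds up when IMPase is blocked and the TR-FRET signal falls; potency is the fitted concentration of half-maximal effect; plate controls were basal vehicle for no effect and high inhibitor control for full effect; nearly all actives have a fitted effect of over 50% in size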
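Test compounds were applied to CHO-M1 cells previously cultured for 16–30 h at 2000 per well. A small lithium amount accompanied them; after 30 min at 37C, IP1 was quantified by TR-FRET.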
Active calls of the source: *; ? = inconclusive; . = not tested or not shown; [ ] = remark or other dose. Unless noted, calls come from the whole dose curve; as a rule, active = well fitted curve in the direction sought with a large enough effect; inconclusive = small, poorly fitted or top-dose-only effect, or another doubt; inactive = no such curve, though single readings can be large; an effect the other way counts as inactive or inconclusive. Unless noted, % is set by controls: 0 for no effect and ±100 for the full control effect.

SMILES | PNC inhibitor | 12-hLO inh | HPGD inh | IMPase inh | ALDH1A1 block | IMPase Li inh
COc1ccc(CNC(=O)c2ccc(CNc3c(NC4CCCCC4)c(=O)c3=O)cc2)cc1 | 20 | -4% | -12% | . | 2% | 4%
Cc1ccc(NC(=O)COC(=O)C2CC2)c(Br)c1 | -20 | 0% | 18µM* | . | 7% | -6%
CC1CCCCN1C(=O)c1cc(F)c(F)cc1Cl (stereo not given) | ? | 3% | 20µM* | 17 | -7% | 38%[38.3 µM]
CC1Cc2ccccc2N1C(=O)CN1CCC(n2nnc3cc(C(F)(F)F)ccc32)CC1 (stereo not given) | -28 | -1% | ? | 18 | 11µM* | 34%[38.3 µM]
Cc1c(C(=O)OC2CCCC2C)[nH]c2c1C(=O)CCC2 (stereo not given) | 22 | -8% | -15% | 4 | 8.9µM* | 10%
Cc1cc(=O)oc2cc(OC3C=CC(C#CC(C)(C)C)OC3CO)ccc12 (stereo not given) | . | . | . | . | 0%[13.5 µM] | .
Clc1ccccc1-c1nnc2sc(-c3cccs3)nn12 | -27 | 4% | 28µM* | -1 | 14µM* | 2%[38.3 µM]
Cc1cc(Nc2ccccc2N2CCOCC2)n2ncnc2n1 | -12 | -3% | 18µM* | -1 | 4% | -8%[38.3 µM]
CCCCCCCCC1CO1 (stereo not given) | . | -9% | -2% | . | -4% | -2%
Cc1ccc(C)c(N2CCN(C(=O)c3ccc(CSc4nc5ccncc5[nH]4)cc3)CC2)c1 | 12 | -5% | -8% | . | ? | 23%
O=C(CSc1nc2cc(S(=O)(=O)N3CCOCC3)ccc2o1)NC1CCCc2ccccc21 (stereo not given) | ? | -12% | 8.9µM* | 10 | 2.2µM* | 35%[38.3 µM]
CC(=O)Nc1ccccc1-c1nc2ccc(C(=O)N3CCN(c4cccc(C)c4)C(C)C3)cc2[nH]c1=O (stereo not given) | ? | -1% | -14% | 3 | -2% | -3%[38.3 µM]
CCCCCCCCCCCCC[N+](C)(C)Cc1ccccc1 | . | -4% | -8% | . | -13% | 36%
Cc1ccc(S(=O)(=O)CC(=O)N2CCCC2)cc1 | -100* | -1% | -14% | -7 | 2% | 4%
Cc1c(C(=O)NCCSCc2ccc(Cl)cc2Cl)cccc1[N+](=O)[O-] | 11 | -10% | 22µM* | 4 | ? | 23%[38.3 µM]
CCOc1ccc(-c2c(C)n([O-])c3c([n+]2=O)CCCCC3)cc1 | . | . | . | . | 6% | -2%
CC(=O)NC(=S)Nc1ccc(NC(=O)c2cccs2)cc1 | ? | -1% | -23% | -3 | -13% | 2%
CCCNC(=S)N1CCC(c2nc3cc(C)c(C)cc3[nH]2)CC1 | 49 | 6% | -12% | 5 | 10% | 2%[38.3 µM]
O=C(C1=C[C@H](C2CCCCC2)C[C@H](OCc2ccc(CO)cc2)O1)N1CCN(Cc2ccccc2)CC1 | . | . | . | . | 14µM* | -1%
O=C(O)CSc1nc(-c2ccc(Cl)cc2)nc2c1oc1ccccc12 | -87* | 7% | 16µM* | . | ? | -5%
Cc1ccccc1NC(=O)c1ccc(NS(=O)(=O)c2cc(C(C)(C)C)cc(C)c2C)cc1 | ? | 0% | -17% | -5 | 2.8µM* | 9%
O=C(CN1CCN(c2ccccn2)CC1)N1c2ccccc2Sc2ccc(C(F)(F)F)cc21 | -114* | ? | -15% | 24 | 7.9µM* | 24%[38.3 µM]
N/N=C1/c2ccccc2N[C@H]1OC(=O)Nc1ccccc1 | . | 4%[11.4 µM] | -4% | . | -11%[13.5 µM] | 18%
O=c1c(-c2cccc(Cl)c2)nc2cncnc2n1-c1ccccc1 | . | . | . | . | -7% | 3%
O=c1oc2ccccc2c(O)c1C=Nc1cccnc1 | . | . | . | . | -3% | 3%
SMILES | PNC inhibitor | 12-hLO inh | HPGD inh | IMPase inh | ALDH1A1 block | IMPase Li inh
NCC(=O)NC1(C(=O)O)CCCC1 | . | 9%[11.4 µM] | -2% | . | -3%[13.5 µM] | 11%
CCn1c(SCC(=O)N2CCN(c3ccccc3)CC2)nc2c(c1=O)SC(C)C2 (stereo not given) | -25 | 1% | -29% | 2 | 2.2µM* | -2%
Cc1ccc(-n2cc3c(=O)n(C)c(=O)n(C)c3c2)cc1C | 16 | -5% | -19% | -6 | 14µM* | 1%[38.3 µM]
CCCCN1C(=O)C(O)(CC(=O)c2ccccc2OC)c2ccccc21 (stereo not given) | -5 | 1% | -6% | . | 8.9µM* | -3%
N#C/C(=C\c1ccc(-c2cccc([N+](=O)[O-])c2)o1)c1nnc(N2CCOCC2)n1-c1ccccc1 | . | . | . | . | 7.9µM* | 18%
Cc1cccc(/C(N)=N/OC(=O)c2cccnc2)c1 | . | . | . | . | 12% | 4%
CCOC(=O)c1c(NC(=O)Cc2cccs2)sc(C(=O)N2CCCCC2)c1C | 22 | -13% | 7.1µM* | 5 | 2.5µM* | 18%[38.3 µM]
CCN(CC)CCOC(=O)[C@@H](Cc1cccc2ccccc12)C[C@@H]1CCCO1 | . | -1%[25.6 µM] | -6% | 11[20.6 µM] | ? | 14%
COc1ccc2c(c1)Cc1sc(NC(=O)c3ccc(Cl)cc3)nc1-2 | . | . | . | -2 | . | .
COc1ccc(-n2c(-c3ccccc3)cc3c2CCCC3=O)cc1 | -2 | -12% | ? | 13 | 16µM* | -16%[38.3 µM]
CCOC(=O)N1CCC(N2C(=O)c3ccccc3C2Nc2ccc(C)cc2)CC1 (stereo not given) | 43 | -16% | -5% | 7 | 32µM* | 8%[38.3 µM]
Cc1ccc(NC(c2ccc(Cl)cc2)c2nnc(-c3cccc(F)c3)o2)cc1C (stereo not given) | . | . | . | 0 | . | .
CCOC(=O)c1ccc(NC(=O)CSc2nnc(CNc3ccc(C)cc3)n2C)cc1 | -100* | -6% | -12% | 6 | 1% | 2%
Cc1cc(NS(=O)(=O)c2ccc(NC(=O)CCCC(=O)O)cc2)nc(C)n1 | -88* | 3% | -1% | ? | -3% | -2%
CC1CCC(C(=O)NC(C(=O)N2CCN(c3ccccn3)CC2)C(C)C)CC1 (stereo not given) | -114* | 2% | -24% | -8 | 5% | -7%[38.3 µM]
C[N+](C)(C)[C@H](Cc1c[nH]c(=S)[nH]1)C(=O)O | . | -4%[11.4 µM] | -5% | . | 5%[13.5 µM] | -1%
COc1ccc(/C(N)=N/OC(=O)C2CCC(=O)N2S(=O)(=O)c2ccc(C)cc2)cc1 (stereo not given) | -89* | -4% | -12% | . | -11% | 2%
O=C1OC(/C=C/c2ccc(Cl)cc2Cl)=NC/1=C\c1cccs1 | -27 | -5% | -7% | . | 3.2µM* | -4%
S=c1[nH]nc(C2CCCCC2)n1/N=C/C=C/c1ccccc1 | 64 | ? | 18µM* | 4 | 3% | 5%[38.3 µM]
CC(C)c1ccc(NC(=O)CCCN2C(=S)NC(C)(C)CC2C)cc1 (stereo not given) | . | . | . | . | 5µM* | 33%
CO[C@H]1COC(=O)C/C=C\[C@@H](C)COC(=O)[C@@H](OCc2ccccc2)/C=C\[C@@H]1C | . | . | . | . | 0%[13.5 µM] | .
CCOC(=O)c1ccc(NC(=O)CSc2nc(-c3ccc(F)cc3)cc(C(F)(F)F)c2C#N)cc1 | . | . | . | 4 | . | .

Screening results deposited in PubChem by National Center for Advancing Translational Sciences (NCATS).
